From PubChem BioAssay AID1851 (National Center for Advancing Translational Sciences (NCATS), 2009)
In all, about 16,000 compounds went through this assay and about 5,100 (32%) were called active. Another 25% or so got no clear call; they are omitted. The list shows a part of the results. A number with no mark means an inactive call. The call rests on the fitted dose curve; in most records, active means well fitted curve in the direction sought with a large enough effect; inconclusive means small, poorly fitted or top-dose-only effect, or effect the other way; inactive means no such curve, though single readings can be large or run the other way.

biological target: Cytochrome P450 3A4 (Homo sapiens) (UniProt P08684); assay: Cytochrome panel assay with activity outcomes; details: recombinant CYP, pro-luciferin dealkylation, luminescence, p450-cyp3a4; series mostly up to 57.1 µM; activity, negative = inhibition: at the top concentration
Sequence (P08684 whole entry, looked up): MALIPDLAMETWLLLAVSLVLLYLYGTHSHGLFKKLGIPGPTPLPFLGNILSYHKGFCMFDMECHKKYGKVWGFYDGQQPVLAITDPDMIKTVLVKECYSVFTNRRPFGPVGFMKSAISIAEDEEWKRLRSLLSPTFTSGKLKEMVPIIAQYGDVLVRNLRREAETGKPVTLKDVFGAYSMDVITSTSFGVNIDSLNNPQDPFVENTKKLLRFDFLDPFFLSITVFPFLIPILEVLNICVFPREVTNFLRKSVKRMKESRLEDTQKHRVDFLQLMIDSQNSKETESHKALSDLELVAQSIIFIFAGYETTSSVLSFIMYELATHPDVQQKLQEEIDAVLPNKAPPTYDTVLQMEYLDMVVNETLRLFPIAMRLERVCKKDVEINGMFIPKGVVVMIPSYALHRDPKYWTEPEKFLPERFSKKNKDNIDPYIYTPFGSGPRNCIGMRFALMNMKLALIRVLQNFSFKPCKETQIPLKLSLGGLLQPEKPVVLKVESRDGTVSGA
On the % scale 0 is the no-effect control and ±100 the full control effect.

Q: `Fc1ccc2c(c1)C(c1ccncc1)=NNC(c1ccc(Cl)cc1)=N2` was tested. Which AC50 did it give?
A: 1.78 µM (active)

Q: For `CC(C)(C)c1ccc(OC(=O)Cn2c(C(F)(F)F)nc3ccccc32)cc1`, which “activity, negative = inhibition” value is on record?
A: 23%

Q: For `Cc1cc2c(cc1C)NC1=C(N2)O[C@H](c2c[nH]c3ccc(COc4ccccc4)cc23)C1=O`, which AC50 is on record?
A: 3.98 µM (active)

Q: Which “activity, negative = inhibition” value does the source give for `O=c1cc(-c2ccccc2)[nH]c2nc(Cl)ccc12` here?
A: -5.23%

Q: How did the activity, negative = inhibition turn out when `O=C(O)[C@@H](Cc1c[nH]c2ccccc12)C(=O)NO` was run?
A: -15.9% [at 11.4 µM]

Q: With `COc1cccc(C(=O)N(Cc2ccccc2)Cc2cc3cc4c(cc3[nH]c2=O)OCCO4)c1` as the compound, how does the AC50 read?
A: 3.98 µM (active)

Q: How did the activity, negative = inhibition turn out when `C=CCn1c(C(C)NC(=O)c2ccccc2)n[nH]c1=S` (centres undefined) was run?
A: -3.87% [at 11.4 µM]

Q: `CCN1C(=O)CC(N2CCN(CC(=O)NC(C)C)CC2)C1=O` (centres undefined) was tested. Which “activity, negative = inhibition” value did it give?
A: 1.59%

Q: How did the AC50 turn out when `Cc1ccc2nc(-c3ccccc3)cc(C(=O)NCCCn3ccnc3)c2c1` was run?
A: 0.562 µM (active)

Q: `CCOC(=O)c1c(C)[nH]c(C(=O)OCC(=O)NC2CCS(=O)(=O)C2)c1C` (centres undefined) was tested. Which “activity, negative = inhibition” value did it give?
A: -4.72%

Q: For `Cc1cc(C(=O)NNC(=S)NC(C)c2ccccc2)c2ccccc2n1` (centres undefined), which AC50 is on record?
A: 14.1 µM (active)

Q: Which activity, negative = inhibition does the source give for `Cc1cccc(NC(=S)NC(=O)c2cc(-c3ccccc3)nc3ccccc23)c1` here?
A: -27.7% [at 11.4 µM]

Q: How did the activity, negative = inhibition turn out when `COc1ccc(O[C@H]2C=C[C@@H](c3ccccc3)O[C@H]2COC(=O)N2CCCCC2)cc1` was run?
A: -82.7% [at 11.4 µM]

Q: Which activity, negative = inhibition does the source give for `COc1cccc(OC)c1C(=O)NC(=S)N1CCN(c2ccc(C(F)(F)F)cc2[N+](=O)[O-])CC1` here?
A: -16.4% [at 2.29 µM]

Q: Which AC50 does the source give for `Cc1ccc(S(=O)(=O)N/N=C/c2cccn2-c2ccc(Cl)cc2)cc1` here?
A: 10 µM (active)

Q: Which AC50 does the source give for `COc1ccccc1CNC(=O)CSc1nc2nc(C)cc(C)n2n1` here?
A: 14.1 µM (active)

Q: With `FC(F)(F)c1nc(-c2ccncc2)ncc1-c1nnnn1-c1ccccc1` as the compound, how does the AC50 read?
A: 5.62 µM (active)

Q: `COc1ccccc1OCCN1C(=O)S/C(=C\c2ccco2)C1=O` was tested. Which AC50 did it give?
A: 14.1 µM (active)

Q: How did the “activity, negative = inhibition” value turn out when `Cc1noc(C)c1C(=O)N1CCC2(CC1)CN(c1ccccc1)C2` was run?
A: 25%

Q: With `COc1cccc(Cn2c(NCc3cccnc3)nc3c2c(=O)n(C)c(=O)n3C)c1` as the compound, how does the AC50 read?
A: 3.16 µM (active)

Q: How did the AC50 turn out when `Cn1cccc1C(=O)N1CCC2(CC1)CCN(c1ccncc1)CC2` was run?
A: inactive

Q: With `CC[C@@H](C)[C@H]1O[C@]2(CC[C@@H]1C)C[C@@H]1C[C@H](C/C=C(/C)[C@H](O[C@@H]3C[C@H](OC)[C@H](O[C@@H]4C[C@H](OC)[C@@H](O)[C@H](C)O4)[C@H](C)O3)[C@@H](C)/C=C\C=C3CO[C@@H]4[C@H](O)C(C)=C[C@@H](C(=O)O1)[C@]34O)O2` (tested in a mixture with another compound) as the compound, how does the “activity, negative = inhibition” value read?
A: -40.2%

Q: Which AC50 does the source give for `CCc1nc(SCC(=O)c2ccc(Cl)s2)c2oc3ccccc3c2n1` here?
A: 7.94 µM (active)

Q: For `NC(N)=N[C@@H]1C(O)[C@H](N=C(N)N)[C@@H](O)C(O)[C@H]1O` (some centres undefined), which activity, negative = inhibition is on record?
A: 12.2% [at 11.4 µM]

Q: `CCCCCCCCCCCCCCCCCCNC(=O)OC[C@@H](COP(=O)([O-])OCC[n+]1ccsc1)OC` was tested. Which “activity, negative = inhibition” value did it give?
A: 9.2%

Q: `CCc1cc2c(nc1CC)CCN(CC/C(C)=N/O[C@@H](C)c1cc(-c3c(C)cc(C)cc3C)no1)C2` was tested. Which AC50 did it give?
A: 3.98 µM (active)

Q: With `CC(C)C(=O)N[C@H]1CCCN1C(=O)/C=C\c1ccccc1` as the compound, how does the activity, negative = inhibition read?
A: -20.7% [at 11.4 µM]

Q: For `CC[C@](N)(C(=O)O)C(C)C`, which activity, negative = inhibition is on record?
A: -7.26% [at 11.4 µM]

Q: How did the “activity, negative = inhibition” value turn out when `N[C@@H](C(=O)O)c1ccc(O)c(C(=O)O)c1` was run?
A: -20.5%

Q: With `CCC(Sc1nc(C)cc(=O)[nH]1)C(=O)Nc1nc2c(s1)CCCC2` (centres undefined) as the compound, how does the AC50 read?
A: 14.1 µM (active)

Q: `N#CCSc1nc2ccc(N3CCCCC3)cc2c(=O)n1Cc1ccccc1` was tested. Which AC50 did it give?
A: 7.08 µM (active)

Q: Which “activity, negative = inhibition” value does the source give for `CCSc1nnc(NC(=O)C(C(F)(F)F)C(F)(F)F)s1` here?
A: -17%

Q: `CCCC[C@@H]1C[C@H]1C(NC(=O)c1cccnc1)c1ccc(Cl)cc1` (some centres undefined) was tested. Which AC50 did it give?
A: 0.0794 µM (active)

Q: `O=C1OCCC=C1[C@@H](O)CCc1ccccc1` was tested. Which activity, negative = inhibition did it give?
A: -19.7% [at 11.4 µM]

Q: `CCCC[C@@H]1C[C@H]1C(NC(=O)c1ccco1)c1ccc(C(=O)OC)cc1` (some centres undefined) was tested. Which AC50 did it give?
A: 15.8 µM (active)

Q: How did the AC50 turn out when `CCOc1ccc(-n2c(N)c(C(=O)NCc3cccnc3)sc2=S)cc1` was run?
A: 2 µM (active)

Q: For `CCOC(=O)C(C)CC(C)C(=O)N1CCOCCN(C(=O)C(C)CC(C)C(=O)OCC)CCOCC1` (centres undefined), which AC50 is on record?
A: 11.2 µM (active)

Q: `COC(=O)c1cc(NC(=O)N2c3ccccc3Sc3ccccc32)cc(C(=O)OC)c1` was tested. Which AC50 did it give?
A: 7.94 µM (active)

Q: How did the AC50 turn out when `C=CCn1c(SCC(=O)N2CC(=O)Nc3ccccc32)nc2scc(-c3ccccc3)c2c1=O` was run?
A: 2.82 µM (active)

Q: With `CCCCCCCCCCCCC(=O)N1CCCC[C@H]1CNC(=O)[C@@H](N)CCCCN` as the compound, how does the “activity, negative = inhibition” value read?
A: -26.5%

Q: With `Cn1cc(C(=O)c2ccc(Cl)cc2Cl)cc1C(=O)O` as the compound, how does the “activity, negative = inhibition” value read?
A: 24.4%

Q: `Cc1cc(C)c(S(C)(=O)=O)c(Oc2ccc(F)cc2)n1` was tested. Which activity, negative = inhibition did it give?
A: 26.1% [at 2.29 µM]

Q: Which AC50 does the source give for `CCOc1ccc(N2C(=O)CS/C2=N/NC(=O)COc2ccc3ccccc3c2)cc1` here?
A: 0.891 µM (active)

Q: Which AC50 does the source give for `CC[C@H](C)C(=O)O[C@H]1CCC=C2C=C[C@H](C)[C@H](CC[C@@H]3C[C@H](O)CC(=O)O3)[C@H]21` here?
A: 12.6 µM (active)

Q: How did the AC50 turn out when `COc1cccc(Nc2ncc3nc(C)c(=O)n(Cc4cccs4)c3n2)c1` was run?
A: 3.98 µM (active)

Q: `Cc1ccc(Cn2nnc3c(=O)[nH]c(C4CCN(C(=O)Cc5cccs5)CC4)nc32)cc1` was tested. Which AC50 did it give?
A: 4.47 µM (active)

Q: Which “activity, negative = inhibition” value does the source give for `CCCCCCCCCCCCCC(=O)O[C@H](CC(=O)O)C[N+](C)(C)C` here?
A: -18.2%

Q: With `CN(C)c1nc(-c2cccc(NS(C)(=O)=O)c2)nc2ccccc12` as the compound, how does the AC50 read?
A: 6.31 µM (active)

Q: With `COC(=O)[C@@]1(Cc2ccc(F)cc2)[C@H]2c3cc(C(=O)N4CCCC4)n(CCc4c[nH]c5ccccc45)c3C[C@H]2CN1C(=O)c1ccccc1` as the compound, how does the AC50 read?
A: 1 µM (active)
